The text below walks through data of PubChem BioAssay (Tox21).

Test [1] in a line: A CellTox Green Cytotoxicity Assay to monitor cytotoxicity in HepG2 cells - 0 hour (AID 1224882). Note: nearly all actives have a fitted effect of over 35% in size. The gist of the method: (§1)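 HepG2 cells, 600/well, preincubated 5 h with CellTox Green dye, then exposed to Tox21 compounds in DMSO at 37 C for up to 40 h. Dead-cell DNA fluorescence read at the indicated time point.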
A short description of test [2]: A CellTox Green Cytotoxicity Assay to monitor cytotoxicity in HepG2 cells - 32 hour (AID 1224883). Note: nearly all actives have a fitted effect of over 50% in size. Note: potency is the fitted concentration of half-maximal effect. An outline of the steps:
as §1

Test [3] in a line: A CellTox Green Cytotoxicity Assay to monitor cytotoxicity in HEK293 cells - 8 hour (AID 1224884). Note: nearly all actives have a fitted effect of over 35% in size. The gist of the method: (§2)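 HEK293 cells, 600/well, were preincubated 5 hours and then exposed to compounds at 37 C for up to 40 hours. A cell-impermeant cyanine dye staining dead-cell DNA was read by fluorescence at 0, 8, 16, 24, 32 and 40 h time points.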
The nature of test [4]: qHTS RealTime-Glo MT Cell Viability Assay in HepG2 cells - 16 hour (AID 1224885). Note: nearly all actives have a fitted effect of over 50% in size. The gist of the method:
(§3)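 qHTS, HepG2, 600 cells/well, RealTime-Glo (NanoLuc + prosubstrate) added with cells; 5 h preincubation; DMSO compound addition; 37 C; luminescence at 0/8/16/24/32/40 h.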

Test [5] can be described thus: qHTS RealTime-Glo MT Cell Viability Assay in HEK293 cells - 24 hour (AID 1224886). For activity change, negative = cytotoxicity: top concentration of the series differs between compounds. Note: nearly all actives have a fitted effect of over 50% in size. Note: potency is the fitted concentration of half-maximal effect. An outline of the steps: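 Assay medium contained NanoLuc luciferase plus cell-permeant prosubstrate, added with HEK293 cells at 600 cells/well. After 5 h at 37 C/5% CO2 compounds were added; plates stayed at 37 C for 40 h with serial luminescence reads.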
Test [6] is described as follows: qHTS RealTime-Glo MT Cell Viability Assay in HEK293 cells - 8 hour (AID 1224887). For activity change, negative = cytotoxicity: top concentration of the series differs between compounds. Note: nearly all actives have a fitted effect of over 50% in size. Note: potency is the fitted concentration of half-maximal effect. The gist of the method:
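600 cells/well were plated with the nonlytic NanoLuc/prosubstrate reagent, pre-incubated 5 h, then given 23 nL of compound in DMSO. Incubation at 37 C for 40 h, with luminescence from viable-cell-reduced substrate read repeatedly from 0 h.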

Test [7] can be described thus: A CellTox Green Cytotoxicity Assay to monitor cytotoxicity in HEK293 cells - 16 hour (AID 1224888). Note: nearly all actives have a fitted effect of over 35% in size. The gist of the method:
as §2

Test [8] can be described thus: qHTS RealTime-Glo MT Cell Viability Assay in HepG2 cells - 0 hour (AID 1224889). Note: nearly all actives have a fitted effect of over 50% in size. The gist of the method:
as §3

Test [9] is described as follows: A CellTox Green Cytotoxicity Assay to monitor cytotoxicity in HepG2 cells - 8 hour (AID 1224890). Note: nearly all actives have a fitted effect of over 45% in size. An outline of the steps: as §1
Test [10] is described as follows: qHTS assay to identify small molecule antagonists of the estrogen receptor alpha (ER-alpha) signaling pathway using the BG1 cell line in the presence of 0.1 nM 17-beta-estradiol - cell viability counter screen (AID 1259241). Note: nearly all actives have a fitted effect of over 40% in size. An outline of the steps: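 Cells were plated and left 24 hr, compounds in DMSO were pinned in, 17beta-estradiol was added to 0.1 nM final, and after 22 hr CellTiter-Fluor reagent was added for 30 min before fluorescence was read.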

Test [11] in a line: qHTS assay to identify small molecule antagonists of the androgen receptor (AR) signaling pathway using the MDA cell line in the presence of 0.5 nM R1881 - cell viability counter screen (AID 1259242). Note: nearly all actives have a fitted effect of over 45% in size. The gist of the method:
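MDA-kb2 cells (MMTV-luciferase, AR/GR responsive) were treated with compounds plus 0.5 nM R1881 (final) for 16 hr at 37C, 0% CO2. Viability was then read in the same wells as live-cell protease fluorescence (CellTiter-Fluor, 30 min).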

For test [12], the target named is Estrogen receptor (Homo sapiens) (UniProt P03372). Nature of the test: qHTS assay to identify small molecule antagonists of the estrogen receptor alpha (ER-alpha) signaling pathway using the BG1 cell line in the presence of 0.1 nM 17-beta-estradiol (AID 1259244). Note: nearly all actives have a fitted effect of over 50% in size. An outline of the steps:
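VM7Luc4E2 cells (endogenous full-length ER-alpha, 4×ERE-luciferase), kept 5 days in phenol red-free, charcoal-stripped FBS medium; 4,000 cells/well. Compounds added with 0.1 nM (final) 17beta-estradiol, 22 hr at 37C; luminescence read with ONE-Glo after 30 min.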

Test [13] in a line: qHTS assay to identify small molecule HDAC inhibitors (AID 1259364). For activity change, negative = inhibition: top concentration of the series differs between compounds. Note: nearly all actives have a fitted effect of over 45% in size. Note: potency is the fitted concentration of half-maximal effect. An outline of the steps: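 Wild-type HCT-116 cells, plated overnight at 37 C, exposed to compounds 2 hr at 37 C; luminogenic HDAC-Glo substrate then added 30 min at room temperature. Luminescence reports relative endogenous class I/II HDAC activity.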
Test [14] is described as follows: qHTS assay to identify small molecule HDAC inhibitors - cell viability counter screen (AID 1259365). An outline of the steps:
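Counter screen in wild-type HCT-116 cells: compounds dissolved in DMSO are pin-transferred onto overnight-plated cells and left 2hr at 37C. ATP-based CellTiter-Glo luminescence then measures viable cells.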

Test [15] in a line: qHTS assay to identify small molecule agonists of the sonic hedgehog signaling (Shh) pathway - cell viability counter screen (AID 1259366). Note: nearly all actives have a fitted effect of over 50% in size. An outline of the steps: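 Cells are plated at 2,000 per well and left 4hr at 37C, 5% CO2 before compound addition. After 23hr of treatment, CellTiter-Fluor reagent is added for 1hr at 37C and fluorescence is measured.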
A short description of test [16]: qHTS assay to identify small molecule agonists of the sonic hedgehog signaling (Shh) pathway (AID 1259368; calls by dose curve;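 note: NIH/3T3-derived 3T3Gli1-Luc cells carrying a stable Gli1-driven firefly luciferase reporter; series mostly up to about 92 µM; nearly all actives have a fitted effect of over 15% in size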). The gist of the method: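 NIH/3T3-derived 3T3Gli1-Luc cells with stably integrated Gli1-driven firefly luciferase, 2,000 cells/well, compounds added after 4 hr. Incubated 24 hr at 37C, 5% CO2; luminescence read after 30 min with luciferase reagent at room temperature.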

Test [17] can be described thus: qHTS assay to identify small molecule phospholipidosis (PLD) inducers (AID 1259344; active = well fitted curve in the direction sought with a large enough effect; an effect the other way counts as inactive or inconclusive). An outline of the steps: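 Phospholipidosis is scored by imaging LipidTOX-stained pits in HepG2 cells exposed to compound for 24 h at 37 C; pit counts and integrated intensities per well and per cell serve as outputs.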
A short description of test [18]: qHTS assay to identify small molecule antagonists of the sonic hedgehog signaling (Shh) pathway - cell viability counter screen (AID 1259367). Note: nearly all actives have a fitted effect of over 55% in size. The gist of the method: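 Cells: 3T3 Gli1-Luc, 2,000/well, 4 hr pre-incubation. Compounds in DMSO, then conditioned medium. Incubation 24 hr, 37C, 5% CO2. CellTiter-Fluor at 23 hr, 1 hr, fluorescence.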
The nature of test [19]: A CellTox Green Cytotoxicity Assay to monitor cytotoxicity in HEK293 cells - 32 hour (AID 1224881). Note: nearly all actives have a fitted effect of over 40% in size. An outline of the steps: as §2
Test [20] addresses Androgen receptor (Homo sapiens) (UniProt P10275). Nature of the test: qHTS assay to identify small molecule antagonists of the androgen receptor (AR) signaling pathway using the MDA cell line in the presence of 0.5 nM R1881 (AID 1259243). Note: nearly all actives have a fitted effect of over 50% in size. The gist of the method: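 MDA-kb2 cells (MMTV-luciferase, responsive to AR and GR) at 3,000/well, rested 5 h at 37C, 0% CO2, then given compounds plus 0.5 nM R1881 (final) for 16 hr. Luciferase read with ONE-Glo after 30 min at room temperature.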

A number with no mark means an inactive call. Records with an inconclusive call do not appear. Activity calls are given as the source filed them. Unless noted, calls come from the whole dose curve; as a rule, active = well fitted curve in the direction sought with a large enough effect in the repeat runs; inconclusive = weak or mixed curves; inactive = no such curve, though single readings can be large; an effect the other way counts as inactive or inconclusive.
% is set by controls: 0 for no effect and ±100 for the full control effect.

Sequence of Estrogen receptor (Homo sapiens) (P03372 whole entry, looked up): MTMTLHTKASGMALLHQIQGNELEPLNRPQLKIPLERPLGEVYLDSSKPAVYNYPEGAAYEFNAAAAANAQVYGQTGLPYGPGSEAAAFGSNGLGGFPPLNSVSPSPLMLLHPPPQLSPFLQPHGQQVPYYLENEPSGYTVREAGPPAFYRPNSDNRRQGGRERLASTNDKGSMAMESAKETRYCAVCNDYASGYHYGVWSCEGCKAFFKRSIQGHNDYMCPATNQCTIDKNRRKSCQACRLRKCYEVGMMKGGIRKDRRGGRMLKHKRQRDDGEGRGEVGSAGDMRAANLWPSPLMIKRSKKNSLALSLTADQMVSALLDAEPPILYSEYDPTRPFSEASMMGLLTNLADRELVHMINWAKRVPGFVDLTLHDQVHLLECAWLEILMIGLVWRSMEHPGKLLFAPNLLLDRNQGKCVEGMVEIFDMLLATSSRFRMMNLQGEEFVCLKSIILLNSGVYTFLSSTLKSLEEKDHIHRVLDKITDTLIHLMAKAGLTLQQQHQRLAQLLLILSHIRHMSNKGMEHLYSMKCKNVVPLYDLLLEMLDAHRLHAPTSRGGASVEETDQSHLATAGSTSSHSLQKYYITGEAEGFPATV
Sequence of Androgen receptor (Homo sapiens) (P10275 whole entry, looked up): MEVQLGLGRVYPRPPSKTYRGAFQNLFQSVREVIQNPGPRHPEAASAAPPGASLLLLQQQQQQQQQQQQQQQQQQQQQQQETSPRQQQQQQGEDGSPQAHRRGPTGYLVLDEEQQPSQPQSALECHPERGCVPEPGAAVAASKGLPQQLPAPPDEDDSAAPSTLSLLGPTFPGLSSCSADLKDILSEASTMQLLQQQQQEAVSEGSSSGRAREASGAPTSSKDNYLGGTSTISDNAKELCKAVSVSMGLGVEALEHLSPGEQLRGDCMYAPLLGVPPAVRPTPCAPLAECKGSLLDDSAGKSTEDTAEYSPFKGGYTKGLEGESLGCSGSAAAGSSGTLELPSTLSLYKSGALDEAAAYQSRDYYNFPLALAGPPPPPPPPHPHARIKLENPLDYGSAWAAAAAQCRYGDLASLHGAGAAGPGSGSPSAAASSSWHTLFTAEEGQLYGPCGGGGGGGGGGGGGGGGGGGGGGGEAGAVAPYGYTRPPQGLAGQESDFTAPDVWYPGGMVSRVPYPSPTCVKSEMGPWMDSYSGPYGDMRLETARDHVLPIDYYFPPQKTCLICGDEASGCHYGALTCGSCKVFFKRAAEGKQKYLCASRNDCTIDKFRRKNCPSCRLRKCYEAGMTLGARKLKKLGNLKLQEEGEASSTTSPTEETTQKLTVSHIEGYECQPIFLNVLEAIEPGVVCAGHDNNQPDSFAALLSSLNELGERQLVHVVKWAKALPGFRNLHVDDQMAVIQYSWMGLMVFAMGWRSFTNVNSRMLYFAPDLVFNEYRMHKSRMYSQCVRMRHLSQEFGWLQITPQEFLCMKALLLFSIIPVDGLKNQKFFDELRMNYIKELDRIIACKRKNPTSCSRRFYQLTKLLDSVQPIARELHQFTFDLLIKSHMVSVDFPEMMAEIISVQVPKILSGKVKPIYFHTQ

As for `C/C=C/C(=O)CC`, in test [1], the cytotoxicity was 0.505% [at 15.8 µM]. The cytotoxicity increase in [2] is 2.71% [at 15.8 µM]; in test [3] it was 1.29% [at 15.8 µM]; in test [9], 6.47% [at 15.8 µM]. In addition, in [4], the activity change, negative = cytotoxic is 0.412% [at 15.8 µM]. The activity change, negative = cytotoxicity in test [5] was 0.822% [at 15.8 µM]; in test [6], 0.36% [at 15.8 µM]; in test [8], 4.66% [at 15.8 µM]; in [10], 0.659% [at 19 µM]; in [14] it was -0.534% [at 19 µM]. Besides, the activity change was 0.377% [at 15.8 µM, active compounds read high] in test [7] and -3.94% [at 18.9 µM] in [16]. Also, the viability change, negative = cytotoxic in [11] is -0.0358% [at 19 µM]; in test [15], 14.7% [at 19 µM]. The Potency result in [12] is “inactive”. Moreover, the activity change, negative = inhibition in test [13] is -0.325% [at 19 µM].
`CN(Cc1ccc(C(C)(C)C)cc1)Cc1cccc2ccccc12`: the Potency result in [1], in test [2], in [3], in test [4], in [5] and in test [7] was “inactive” throughout. In addition, the Potency entry in test [8], in test [9], in test [10], in test [11], in test [12] and in test [13] was “inactive” throughout. The Potency entry in [14], in [15] and in test [18] was “inactive” in each case. In addition, the PLD induction in [17] was -0.504% [at 7.66 µM]. Also, the result in [16] was inactive.
In the case of `CNCCCN1c2ccccc2CCc2ccccc21`, the Potency in [2] is 26.8 µM (active). Also, the Potency entry in [3], in test [4], in test [6], in test [8], in test [9] and in test [10] was “inactive” each time. In addition, the Potency result in test [12], in test [13] and in [14] was “inactive” throughout. In addition, in test [16], the result was inactive.
Turning to `CCOc1ccc(O)cc1`, the Potency result in [19], in [3], in test [4], in [7], in test [8] and in test [9] was “inactive” in each case. The Potency result in [10], in test [11], in [12], in test [13], in [14] and in test [15] was “inactive” throughout. In test [18], the Potency result is “inactive”. Moreover, in test [16], the call was inactive.
As to `CCN(CC)CCOC(=O)C(Cc1cccc2ccccc12)CC1CCCO1` (configuration not stated), the Potency result in test [2], in [3], in test [4], in test [6], in test [7] and in [8] was “inactive” in each case. For the same molecule, the Potency entry in test [10], in [11], in test [17], in test [13], in test [14] and in [15] was “inactive” throughout. In addition, in test [18], the Potency entry was “inactive”. The molecule was called inactive in test [16].
On to `O=C(c1ccc(F)cc1)C1CCN(CCn2c(=S)[nH]c3ccccc3c2=O)CC1`, for which the Potency result in [19], in test [3], in test [7], in test [8], in [10] and in test [11] was “inactive” throughout. Moreover, the Potency result in test [20], in [13], in test [14], in test [15] and in [18] was “inactive” throughout. For the same molecule, the Potency in test [5] is 7.56 µM (active); in test [6], 4.77 µM (active). Also, the call in test [16] was inactive.
With `O=C1CCCCCCCCCCCC(=O)OCCO1`, the Potency result in test [3], in test [4], in test [5], in test [6], in test [7] and in [8] was “inactive” throughout. Also, the Potency result in [9], in [10], in test [11], in [20], in test [12] and in test [13] was “inactive” in each case. Moreover, the Potency entry in test [14], in test [15] and in test [18] was “inactive” throughout. In test [16], the molecule was classed as inactive.
For `COc1ccc(C(=O)c2ccc(OC)cc2O)c(O)c1`, the Potency entry in test [1], in test [2], in test [3], in test [4], in [8] and in test [9] was “inactive” in each case. Moreover, the Potency result in test [10], in [11], in [12], in [14], in test [15] and in test [18] was “inactive” throughout. The Potency in test [5] was 24.7 µM (active); in test [13] it was 30.9 µM (active). Further, the molecule was called inactive in test [16].
